Source: PubChem BioAssay (Tox21)
Unmarked numbers belong to inactive results. Records with an inconclusive call do not appear. Entries that show only a call come without a potency. The source made the active and inactive calls. Unless noted, calls come from the whole dose curve.

Legend:
[1] = Nuclear factor erythroid 2-related factor 2/antioxidant responsive element (Nrf2/ARE) small molecule agonists: qHTS cell viability counter screen in human keratinocytes (AID 1919968; active = well fitted curve in the direction sought with a large enough effect in the repeat runs; an effect the other way counts as inactive or inconclusive; note: nearly all actives have a fitted effect of over 55% in size)
How it was run: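 CellTiter-Fluor fluorescence, read 1 h after reagent, gave viability in the same wells as the ARE-luciferase assay. KeratinoSens cells (1,500/well) had 23 h compound exposure at 37 C/5% CO2 following 5 h plating.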

[2] = Nuclear factor erythroid 2-related factor 2/antioxidant responsive element (Nrf2/ARE) small molecule agonists: luciferase reporter gene qHTS assay in human keratinocytes (AID 1919969); note: nearly all actives have a fitted effect of over 35% in size; note: potency is the fitted concentration of half-maximal effect
[3] = target: Gonadotropin-releasing hormone receptor (Homo sapiens) (UniProt P30968); assay: Human gonadotropin-releasing hormone receptor (GnRHR) small molecule agonists, calcium flux assay in GnRHR-HEK293 cells (AID 1920063); note: nearly all actives have a fitted effect of over 35% in size
Gonadotropin-releasing hormone receptor (Homo sapiens), sequence (P30968 whole entry, looked up): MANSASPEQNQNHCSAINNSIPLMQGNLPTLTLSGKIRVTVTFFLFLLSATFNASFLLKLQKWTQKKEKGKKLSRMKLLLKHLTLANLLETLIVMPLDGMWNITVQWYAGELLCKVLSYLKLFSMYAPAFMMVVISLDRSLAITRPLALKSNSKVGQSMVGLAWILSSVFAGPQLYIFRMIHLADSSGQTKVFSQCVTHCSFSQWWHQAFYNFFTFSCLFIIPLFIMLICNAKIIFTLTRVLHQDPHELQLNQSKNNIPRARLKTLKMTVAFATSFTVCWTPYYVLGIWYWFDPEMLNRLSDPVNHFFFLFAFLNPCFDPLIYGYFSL
How it was run: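 Agonist mode: compounds at 15 concentrations, in triplicate, went onto calcium dye-loaded GnRHR-HEK293 cells. Intracellular calcium was then followed as 480/540 nm fluorescence at 1 s intervals over 3 min.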

[4] = target: KiSS-1 receptor (Homo sapiens) (UniProt Q969F8); assay: Human kisspeptin (KISS1R) small molecule agonists, calcium flux assay in KISS1R-HEK293 cells (AID 1920064; active = well fitted curve in the direction sought with a large enough effect in the repeat runs; an effect the other way counts as inactive or inconclusive)
KiSS-1 receptor (Homo sapiens), sequence (Q969F8 whole entry, looked up): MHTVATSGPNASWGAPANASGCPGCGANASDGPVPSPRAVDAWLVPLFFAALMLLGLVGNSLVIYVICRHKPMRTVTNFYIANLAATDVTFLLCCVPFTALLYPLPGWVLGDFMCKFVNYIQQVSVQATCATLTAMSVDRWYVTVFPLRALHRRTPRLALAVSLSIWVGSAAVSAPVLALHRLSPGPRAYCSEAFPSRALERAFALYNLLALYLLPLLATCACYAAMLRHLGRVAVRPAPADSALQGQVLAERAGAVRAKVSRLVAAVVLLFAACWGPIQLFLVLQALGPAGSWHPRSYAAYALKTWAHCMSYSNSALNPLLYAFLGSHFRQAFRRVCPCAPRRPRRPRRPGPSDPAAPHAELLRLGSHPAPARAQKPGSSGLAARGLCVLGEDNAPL
How it was run: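 Agonist mode: intracellular calcium rise tracked at 1 s intervals over 3 min (480/540 nm) immediately after compound addition to dye-loaded KISS1R-HEK293 stable cells. Each compound tested at 15 concentrations in triplicate.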

[5] = G protein-coupled receptor (GPCR) small molecule agonists, calcium flux assay: HEK293 wild type cell line counter screen (AID 1920065)
How it was run: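 Calcium flux counter screen: compound added in agonist mode at 15 concentrations in triplicate to dye-loaded parental HEK293 cells. Fluorescence (480/540) read kinetically for 3 min; ATP served as positive control.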

[6] = p53 small molecule agonists, cell-based qHTS assay with human liver microsomes (AID 1963577);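 note: p53 response element beta-lactamase reporter cells with liver microsomes plus NADPH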
How it was run: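 In this qHTS, p53 response-element beta-lactamase cells receive test compound together with a microsome/NADPH activating system (0.5 mg/mL final each) and are incubated 16 h at 37 C before LiveBLAzer fluorescence detection.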

[7] = p53 small molecule agonists, cell-based qHTS assay with rat liver microsomes (AID 1963578)
How it was run: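 Agonist mode in p53RE-bla reporter cells, with compounds co-incubated 16 h at 37 C alongside 0.5 mg/mL rat liver microsomes and 0.5 mg/mL NADPH (final), followed by a 2 h LiveBLAzer detection step.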

[8] = p53 small molecule agonists, cell-based qHTS assay with human liver microsomes: qHTS cell viability counter screen (AID 1963579); note: nearly all actives have a fitted effect of over 45% in size
How it was run: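 Metabolically activated exposure: compounds, human liver microsomes and NADPH (0.5 mg/mL final apiece) were added to p53RE-bla cells seeded 5 h earlier, left 16 h at 37 C, and then assessed for viability by CellTiter-Glo luminescence.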

[9] = p53 small molecule agonists, cell-based qHTS assay with rat liver microsomes: qHTS cell viability counter screen (AID 1963580); note: nearly all actives have a fitted effect of over 45% in size
How it was run: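 Cytotoxicity counter screen: intracellular ATP read by CellTiter-Glo luminescence in the p53 reporter wells. HCT-116 p53RE-bla cells were treated for 16 h at 37 C alongside rat liver microsomes and NADPH, each 0.5 mg/mL final.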

[10] = p53 small molecule agonists, cell-based qHTS assay: qHTS cell viability counter screen (AID 1963581); note: nearly all actives have a fitted effect of over 45% in size
How it was run: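 Counter screen read by CellTiter-Glo luminescence (ATP content, 30 min at room temperature), run in the same wells as the beta-lactamase reporter read. HCT-116 p53RE-bla cells saw compounds for 16 h at 37 C.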

[11] = p53 small molecule agonists, cell-based qHTS assay (AID 1963582; active = well fitted activation curve with a large enough effect in the signal ratio in the repeat runs, not every such curve was filed as active; the % refers to the signal ratio)
How it was run: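 Read-out is beta-lactamase FRET fluorescence after 2 h at room temperature with LiveBLAzer B/G substrate. p53 response element-bla cells were treated 16 h at 37 C with compounds in DMSO, added 5 h after seeding.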

[12] = target: 5-hydroxytryptamine receptor 2A (Homo sapiens) (UniProt P28223); assay: 5-hydroxytryptamine receptor 2A (HTR2A) small molecule antagonists, cell-based qHTS assay (AID 1963586); note: nearly all actives have a fitted effect of over 45% in size; note: potency is the fitted concentration of half-maximal effect
5-hydroxytryptamine receptor 2A (Homo sapiens), sequence (P28223 whole entry, looked up): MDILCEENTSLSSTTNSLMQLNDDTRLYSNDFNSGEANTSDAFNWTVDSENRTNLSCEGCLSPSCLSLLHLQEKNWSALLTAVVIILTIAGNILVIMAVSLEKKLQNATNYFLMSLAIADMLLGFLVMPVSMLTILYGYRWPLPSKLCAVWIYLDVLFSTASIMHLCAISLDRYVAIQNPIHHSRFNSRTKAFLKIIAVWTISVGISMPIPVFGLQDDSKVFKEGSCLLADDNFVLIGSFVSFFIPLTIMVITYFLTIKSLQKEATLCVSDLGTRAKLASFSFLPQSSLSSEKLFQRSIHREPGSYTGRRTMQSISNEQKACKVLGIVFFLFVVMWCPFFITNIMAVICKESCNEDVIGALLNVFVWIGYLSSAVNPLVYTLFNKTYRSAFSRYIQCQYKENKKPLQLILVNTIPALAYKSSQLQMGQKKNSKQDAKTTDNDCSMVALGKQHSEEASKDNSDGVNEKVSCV
How it was run: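 CHO cells stably expressing human HTR2A were plated for 18 h at 37 C, then loaded with calcium dye for 1 h. Compounds were preincubated 5 min at room temperature before DOI (4 nM solution) was added. Kinetic fluorescence was read for 3 min.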

[13] = target: 5-hydroxytryptamine receptor 2A (Homo sapiens) (UniProt P28223); assay: 5-hydroxytryptamine receptor 2A (HTR2A) small molecule agonists, cell-based qHTS assay (AID 1963587); note: nearly all actives have a fitted effect of over 30% in size
How it was run: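 Kinetic calcium-flux fluorescence (2 min, 1 sec intervals) after compound addition in agonist mode. HTR2A-CHO cells were cultured 18 h, then dye-loaded 1 h at 37 C.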

[14] = target: Muscarinic acetylcholine receptor M1 (Homo sapiens) (UniProt P11229); assay: Cholinergic receptor muscarinic 1 (CHRM1) small molecule antagonists, cell-based qHTS assay (AID 1963588); note: nearly all actives have a fitted effect of over 40% in size
Muscarinic acetylcholine receptor M1 (Homo sapiens), sequence (P11229 whole entry, looked up): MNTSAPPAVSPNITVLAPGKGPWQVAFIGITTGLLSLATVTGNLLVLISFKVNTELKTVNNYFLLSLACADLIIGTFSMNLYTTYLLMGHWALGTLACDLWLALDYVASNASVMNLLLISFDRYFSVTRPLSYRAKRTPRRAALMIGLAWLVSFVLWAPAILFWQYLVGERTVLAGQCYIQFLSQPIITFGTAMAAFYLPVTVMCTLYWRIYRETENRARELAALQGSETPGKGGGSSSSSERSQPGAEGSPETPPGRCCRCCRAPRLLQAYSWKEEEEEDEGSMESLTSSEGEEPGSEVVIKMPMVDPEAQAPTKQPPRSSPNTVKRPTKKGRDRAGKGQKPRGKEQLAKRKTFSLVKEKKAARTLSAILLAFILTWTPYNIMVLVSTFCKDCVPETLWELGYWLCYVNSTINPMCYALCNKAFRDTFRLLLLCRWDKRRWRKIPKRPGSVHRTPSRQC
How it was run: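 Compounds were tested at 15 concentrations in three independent runs. Dye-loaded CHRM1-CHO cells were exposed 5 min at room temperature before stimulation by acetylcholine added at 50nM. Intracellular calcium was read kinetically on FDSS for 3 min.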

[15] = cAMP Responsive Elements (CRE) small molecule agonists, cell-based qHTS assay (AID 1963590)
How it was run: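 Agonist mode: compound added to CRE-bla HEK 293T cells (2,000/well, 18 h after plating) for 3 h at 37 C/5% CO2. Reporter activity detected via FRET beta-lactamase substrate, 2 h room-temperature loading.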

[16] = cAMP Responsive Elements (CRE) small molecule antagonists, cell-based qHTS assay (AID 1963591; active = well fitted inhibition curve with a large enough effect in the signal ratio in the repeat runs, not every such curve was filed as active; the % refers to the signal ratio)
How it was run: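 Antagonist mode: compounds are added alongside the adenylyl cyclase activator NKH477 (0.25 uM final) to CRE-bla HEK293T cells for 3 h. LiveBLAzer FRET substrate, 2 h at room temperature, reports bla expression.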

[17] = target: Beta-2 adrenergic receptor (Homo sapiens) (UniProt P07550); assay: Adrenergic beta2 receptor (ADRB2) small molecule antagonists, cell-based qHTS assay (AID 1963592); note: series mostly up to about 92 µM; nearly all actives have a fitted effect of over 50% in size
Beta-2 adrenergic receptor (Homo sapiens), sequence (P07550 whole entry, looked up): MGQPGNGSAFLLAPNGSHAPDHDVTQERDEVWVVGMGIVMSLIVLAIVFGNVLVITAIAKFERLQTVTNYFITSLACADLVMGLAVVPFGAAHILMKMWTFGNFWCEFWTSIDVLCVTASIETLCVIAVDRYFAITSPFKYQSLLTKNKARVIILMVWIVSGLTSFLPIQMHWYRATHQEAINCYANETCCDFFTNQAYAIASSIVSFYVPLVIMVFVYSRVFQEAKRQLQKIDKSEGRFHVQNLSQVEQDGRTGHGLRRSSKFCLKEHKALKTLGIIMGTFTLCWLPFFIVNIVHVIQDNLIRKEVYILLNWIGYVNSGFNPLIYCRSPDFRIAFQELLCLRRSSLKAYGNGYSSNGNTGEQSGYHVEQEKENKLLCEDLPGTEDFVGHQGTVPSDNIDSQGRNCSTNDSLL
How it was run: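 Assay format: CHO-ADRB2 cells, 18-20hr seeding at 37C/5% CO2, then compound plus 1nM isoproterenol agonist mix for 0.5hr RT. Homogeneous time-resolved fluorescence cAMP detection after 1hr, expressed as 665/615 nm ratio.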

[18] = target: D(2) dopamine receptor (Homo sapiens) (UniProt P14416); assay: Dopamine D2 receptor (DRD2) small molecule agonists, cell-based qHTS assay (AID 1963594); note: nearly all actives have a fitted effect of over 35% in size
D(2) dopamine receptor (Homo sapiens), sequence (P14416 whole entry, looked up): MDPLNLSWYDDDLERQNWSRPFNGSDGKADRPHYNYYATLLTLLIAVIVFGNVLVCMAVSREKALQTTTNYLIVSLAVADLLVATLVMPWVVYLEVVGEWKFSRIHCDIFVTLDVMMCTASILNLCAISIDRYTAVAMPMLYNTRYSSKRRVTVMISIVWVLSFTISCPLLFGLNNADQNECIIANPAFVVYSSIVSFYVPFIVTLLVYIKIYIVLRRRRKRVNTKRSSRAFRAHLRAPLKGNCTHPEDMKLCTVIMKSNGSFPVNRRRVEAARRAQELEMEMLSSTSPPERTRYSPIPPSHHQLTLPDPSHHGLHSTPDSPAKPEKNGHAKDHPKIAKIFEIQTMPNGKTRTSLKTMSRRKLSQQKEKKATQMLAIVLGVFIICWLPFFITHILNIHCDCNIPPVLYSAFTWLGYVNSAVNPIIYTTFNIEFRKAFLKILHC
How it was run: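 cAMP accumulation in DRD2-HEK293 cells measured by HTRF after 1 h detection; compounds added 10 min before NKH477 (200nM […]) forskolin-analogue stimulation, 30 min at room temperature, with Ro20-1724 present at 0.1 mM final.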

[19] = target: Muscarinic acetylcholine receptor M1 (Homo sapiens) (UniProt P11229); assay: Cholinergic receptor muscarinic 1 (CHRM1) small molecule agonists, cell-based qHTS assay (AID 1963589); note: nearly all actives have a fitted effect of over 35% in size
How it was run: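 Agonist-mode calcium-flux screen: compounds at 15 concentrations, three independent runs, were pin-transferred onto dye-loaded human CHRM1-CHO cells. Fluorescence was then recorded kinetically every second over minutes.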

[20] = target: D(2) dopamine receptor (Homo sapiens) (UniProt P14416); assay: Dopamine D2 receptor (DRD2) small molecule antagonists, cell-based qHTS assay (AID 1963595; active = well fitted inhibition curve with a large enough effect in the signal ratio in the repeat runs, with a control signal flat; the % refers to the signal ratio)
How it was run: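 HEK293 cells stably expressing DRD2, preincubated with 0.1 mM Ro20-1724 and compounds 10 min, were stimulated with 200 nM NKH477 plus 12 nM quinpirole for 30 min at room temperature; cAMP measured by HTRF (665/620 nm).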

Structure (SMILES) | Potency [1] | Potency [2] | Potency [3] | outcome [4] | outcome [5] | Potency [6] | Potency [7] | Potency [8] | Potency [9] | Potency [10] | Potency [11] | Potency [12] | Potency [13] | Potency [14] | Potency [15] | Potency [16] | Potency [17] | Potency [18] | Potency [19] | Potency [20]
CCCCC/C=C\CCC=O | inactive | inactive | inactive | inactive | inactive | inactive | inactive | inactive | inactive | inactive | inactive | inactive | inactive | inactive | inactive | inactive | inactive | inactive | – | –
CCOC(=O)C(=O)CCc1ccccc1 | inactive | inactive | inactive | inactive | inactive | inactive | inactive | inactive | inactive | inactive | inactive | inactive | inactive | inactive | – | inactive | – | inactive | inactive | inactive
CCCCCC(=O)OCCc1ccccc1 | inactive | inactive | inactive | inactive | inactive | inactive | inactive | inactive | inactive | inactive | inactive | inactive | inactive | inactive | inactive | inactive | inactive | – | – | inactive
Cc1ccc(S)cc1 | inactive | 24.3 µM (active) | inactive | inactive | inactive | inactive | inactive | inactive | inactive | inactive | inactive | 42.1 µM (active) | inactive | inactive | – | – | inactive | inactive | inactive | inactive
